Data taken from PubChem BioAssay (NCATS).
Results filed as inconclusive are left out. Active and inactive are the calls of the source. The call rests on the fitted dose curve; in most records, active means well fitted inhibition curve with a large enough effect; inconclusive means small, poorly fitted or top-dose-only effect; inactive means flat fitted curve, though single readings scatter.

Experiment: qHTS for Inhibitors of Plasmodium falciparum (HB3) proliferation (AID 504318); further: nearly all actives have a fitted effect of over 60% in size;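 on activity change, negative = inhibition: 0% = DMSO vehicle and -100% = artemisinin control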
Details: P. falciparum HB3 in erythrocytes, SYBR Green DNA, 72 h; series mostly up to 7.21 µM; activity change, negative = inhibition: at the top concentration
Description: Plasmodium falciparum is a virulent malarial parasite that kills 1-2 million people worldwide each year. Malaria not only inflicts tremendous suffering and morbidity on the human population, but has dramatically influenced the course of civilization with profound sociological and economic implications (Shah, S. 2010). Transmitted by mosquitoes, the sporozoite form of the parasite enters the blood stream to infect hepatocytes, where they become merozoites that infect red blood cells (erythrocytes). Within erythrocytes, merozoites begin a […] cycle of growth and division, after which the parasite is released to infect new red blood cells. Gametocytes, which form within erythrocytes as well, circulate in the bloodstream and are ingested by the mosquito, thereby completing the life cycle (see CDC website). To profile malarial lines for differential chemical responses and to identify inhibitors of malarial growth, an assay that measures P. falciparum growth and replication within erythrocytes was employed. This assay uses a DNA binding fluorescent dye (SYBR Green) to detect parasite DNA following cell lysis. Because mature erythrocytes lack DNA, only Plasmodium-derived DNA is detected. The P. falciparum line cp250, derived from a malarial isolate from Cambodia, (Mu, J., et al. 2010) was added to the panel of lines, Dd2, HB3, 7G8 and GB4 in this study. Laboratory of Assay Development and Screening Technology [ADST] and NIH Chemical Genomics Center [NCGC] Boston University, Chemistry Department, Center for Chemical Methodology and Library Development [CMLD-BU] NIH National Institute of Allergy and Infectious Diseases [NIAID]
ADST Assay Protocol Summary: The 1536-well SYBR Green viability assay was based on the method of Bennett et al (2004) and described previously in 1536-well format (Yuan J., et al. 2009). For screening 3 ul culture medium was dispensed into 1536 well black clear bottom plates (Aurora Biotechnologies) using a Multidrop Combi (Thermo Fisher Scientific Inc.), 23 nL compounds in DMSO were added by a pin transfer (Cleveland, P.H. and Koutz, P.J, 2005) using a pin tool-based delivery system (Kalypsys), and 5 ul of erythrocytes infected with P. falciparum one of five lines (cp250, Dd2, HB3, 7G8 or GB4, 0.3% parasitemia, 2.5% hematocrit final concentration) were added. The plates were incubated at 37C in a humidified incubator in 5% CO2 for 72 h, and 2 ul lysis buffer (20 mM Tris HCl, 10 mM EDTA, 0.16% saponin, 1.6% triton X, 10X SYBR Green I (supplied as 10,000X final concentration by Invitrogen) was added to each well. The plates were mixed for 25 sec with gentle shaking and incubated overnight at room temperature in the dark. The following morning, fluorescence intensity at 485(14) nm excitation and 535(25) nm emission wavelengths was measured on an EnVision (Perkin Elmer) plate reader. Plate reads were normalized relative to the control inhibitor (0.29 uM artemisinin) and vehicle (DMSO) wells present on each plate and then corrected by an algorithm using vehicle-only control plates at the beginning and end of the compound plate stack. References Shah, S. (2010). The Fever: how malaria has ruled humankind for 500,000 years. New York, Sarah Crichton Books. CDC web site, http://www.cdc.gov/malaria/about/biology/index.html Mu, J., Myers, R.A., Jiang, H., Liu, S., Ricklefs, S., Waisberg, M., Chotivanich, K., Wilairatana, P., Krudsood, S., White, N.J., et Plasmodium falciparum genome-wide scans for positive selection, recombination hot spots and resistance to antimalarial drugs Nature Genetics 2010, 42, pp 268-271 Bennett TN, Paguio, M., Gligorijevic, B., Seudieu, C., Kosar, A. D., Davidson, E., and Roepe, P. D. Novel, rapid, and inexpensive cell-based quantification of antimalarial drug efficacy Antimicrobial Agents Chemother. 2004, 48(5): pp 1807-10 Yuan J, Johnson RL, Huang RL, Wichterman J, Jiang HY, Hayton K, Fidock DA, Wellems TE, Inglese J, Austin CP, Su XZ. […]
Potency means the concentration at half of the fitted maximal effect.

Potency, active:
O=C1C2=C(C(=O)c3ccccc31)[C@H]1O[C@](CCCCN3C(=O)c4ccccc4C3=O)(Cc3c1ccc1ccccc31)O2 757 nM
COc1cc2c(cc1OC)[C@@H]1O[C@](CCCCN3C(=O)c4ccccc4C3=O)(C2)Oc2cc(C)n(Cc3ccccc3)c(=O)c21 1690 nM

Potency, inactive:
C=CCC(Nc1ccc(OC)cc1)C(=O)OCC (stereo not given)
CCCCc1nc2c(c3c1C[C@H](C)OC3)CN(C(=O)c1ccco1)CC2
CCN1C(=O)N[C@@H](c2cccc(C(F)(F)F)c2)[C@H](C(C)=O)[C@H]1C
COc1ccc(-c2nc(-c3ccccc3)oc2Nc2ccccc2C)cc1
CCN(CC)CCCN1C=C2C(=O)C(C)(OC(=O)C3CCCC3)C(=O)C=C2C=C1c1ccsc1 (stereo not given)

Activity change, negative = inhibition, inactive:
CC(=O)OC[C@H]1O[C@H](c2ccc(C(C)=O)cc2)C=C[C@H]1OC(C)=O 1.71%
COc1ccc(C2=CC3=C(Br)C(=O)C(C)(O)C(=O)C3=CO2)cc1 (stereo not given) -5.49%
CC(=O)C1=CN(CCC=Cc2ccccc2)C(=O)NC1c1ccccc1 (stereo not given) -7.54%
COc1ccc2c(c1)O[C@@H](c1ccc3c(c1)OCO3)[C@H](OC(=O)N[C@H](C)C1CCCCC1)C2=O -9.33%
COC(=O)[C@@H](O)CC[C@@H](C)Cc1c(OC)c(OC)c(C)c(OC)c1OC -4.18%
CCOC(=O)C1=CN(CCC=C(C)C)C(=O)N(C(C)=O)C1c1ccccc1 (stereo not given) -10.4%
O=C1CCCC2=C1[C@H]1O[C@](c3ccsc3)(Cc3c1ccc1ccccc31)O2 -14.4%
COC(=O)C1=C(C(=O)OC)[C@@H]2N(C)c3ccccc3[C@@]23C[C@@H](CO)N(C(=O)c2ccc(Br)cc2)C3=N1 -6.74%
COc1ccc2c(c1)O[C@@H](c1ccc3c(c1)OCO3)[C@H](O)C2=O 4.24%
COC(=O)[C@H](COC(C)(C)C)NC(=O)O[C@@H]1C(=O)c2ccc(OC)cc2O[C@H]1c1ccc2c(c1)OCO2 -6.21%
CCN1C(=NCc2cccc(C(F)(F)F)c2)NC(c2cccc(F)c2)C(C(=O)OC)=C1C (stereo not given) -1.45%
COC(=O)C1=C(C(=O)OC)[C@@H]2N(C)c3ccc(OC)cc3[C@@]23C[C@@H](C(=O)OC)N(C(=O)c2cc(C)oc2C)C3=N1 -10.1%
C(=Cc1nc(-c2ccccc2)oc1Nc1ccc2ccccc2c1)c1ccccc1 -13.7%
CCOC(=O)CCN1C(=O)[C@@H]2[C@H]3[C@H](O)[C@H](O)CC(=NNC(=O)OCc4ccccc4)[C@H]3CC[C@H]2C1=O -4.75%
C#CCNC(=O)[C@H]1C=C(OC)C(=O)C[C@H](c2ccccc2)[C@H]1C -0.69%
COC(=O)[C@H]1[C@@H](c2cccc(C(F)(F)F)c2)NC(=O)N(Cc2ccccc2)[C@@H]1C 2.53%
CC[C@H](C)[C@@H](NC(=O)O[C@@H]1C(=O)c2cc(OC)ccc2O[C@H]1c1ccc(OC)c(Br)c1)C(=O)OC -4.79%
COC(=O)CC=C[C@@H](C)[C@H](NC(=O)OCC(Cl)(Cl)Cl)c1ccccc1 5.74%
C=C(C(=O)OCC)C(=O)c1ccccc1 4.42%
CCN1C(=NCc2cccc(C(F)(F)F)c2)NC(c2cccs2)C(C(=O)OC)=C1C (stereo not given) 9.53%
CC(C)(C)OC(=O)NCCCC1=CC2=CC(=O)C(C)(O)C(=O)C2=CO1 (stereo not given) -3.97%
c1ccc(C2NCCc3c2[nH]c2ccccc32)cc1 (stereo not given) 15.3%
C[C@]12O[C@@H]1[C@@H](O)C(Br)=C(CO)[C@@H]2O 8.23%
C=CCC(Nc1ccc(OC)cc1)(C(=O)OCC)c1ccccc1 (stereo not given) 4.41%
COC(=O)CC=C[C@@H](C)[C@@H](C=NO[C@H](C)c1cn([C@@H]2COC[C@@H]2O)nn1)N[S+](=O)([O-])c1ccc(C)cc1 -2.64%
C[C@H]1Cc2c(COc3ccccc3)nc3c(c2CO1)CN(C(=O)c1cccnc1)CC3 -0.583%
C#CCN1C(=O)[C@@]2(CC(C)=CC[C@@H](C)O2)c2ccccc21 -0.545%
C=CCOC(=O)N[C@H](C(C(=O)OC)=C(C)NCc1ccccc1)c1cccc(OC)c1 6.9%
COCn1c2ccccc2c2nnc(C(=O)O)nc21 11%
CC1(OC(=O)C2CCCC2)C(=O)C=C2C=C(c3ccsc3)N(c3cccc(C#N)c3)C=C2C1=O (stereo not given) -15.1%
CC1(C)O[C@H]2OC([C@H](O)CON3C(=O)c4ccccc4C3=O)[C@H](O)[C@@H]2O1 (stereo not given in full) 6.06%
COC(=O)C(Cc1cc(Br)c(OC)c(Br)c1O)=NO -6.68%
COC(=O)N[C@H](C[N+](=O)[O-])C(C)(C)C 3.72%
